Reference: the supplement of paper PMC11732987, “Enantioselective OTUD7B fragment discovery through chemoproteomics screening and high-throughput optimisation” (Communications Chemistry, 2025)

Legend:
Assay in all cases: log2 ratio of Biotin-Ahx-Ub-VS probe labelling (fragment/DMSO); higher = less target engagement (more negative = stronger competition), active = hit call of the paper (q ≤ 0.05, log2 ratio ≤ -1)
Conditions in all cases: compound concentration: 200 uM; treatment time: 3 h
USP34 = USP34 (UniProt Q70CQ2)
Sequence of USP34 (Q70CQ2 whole entry, the tested form may be a part): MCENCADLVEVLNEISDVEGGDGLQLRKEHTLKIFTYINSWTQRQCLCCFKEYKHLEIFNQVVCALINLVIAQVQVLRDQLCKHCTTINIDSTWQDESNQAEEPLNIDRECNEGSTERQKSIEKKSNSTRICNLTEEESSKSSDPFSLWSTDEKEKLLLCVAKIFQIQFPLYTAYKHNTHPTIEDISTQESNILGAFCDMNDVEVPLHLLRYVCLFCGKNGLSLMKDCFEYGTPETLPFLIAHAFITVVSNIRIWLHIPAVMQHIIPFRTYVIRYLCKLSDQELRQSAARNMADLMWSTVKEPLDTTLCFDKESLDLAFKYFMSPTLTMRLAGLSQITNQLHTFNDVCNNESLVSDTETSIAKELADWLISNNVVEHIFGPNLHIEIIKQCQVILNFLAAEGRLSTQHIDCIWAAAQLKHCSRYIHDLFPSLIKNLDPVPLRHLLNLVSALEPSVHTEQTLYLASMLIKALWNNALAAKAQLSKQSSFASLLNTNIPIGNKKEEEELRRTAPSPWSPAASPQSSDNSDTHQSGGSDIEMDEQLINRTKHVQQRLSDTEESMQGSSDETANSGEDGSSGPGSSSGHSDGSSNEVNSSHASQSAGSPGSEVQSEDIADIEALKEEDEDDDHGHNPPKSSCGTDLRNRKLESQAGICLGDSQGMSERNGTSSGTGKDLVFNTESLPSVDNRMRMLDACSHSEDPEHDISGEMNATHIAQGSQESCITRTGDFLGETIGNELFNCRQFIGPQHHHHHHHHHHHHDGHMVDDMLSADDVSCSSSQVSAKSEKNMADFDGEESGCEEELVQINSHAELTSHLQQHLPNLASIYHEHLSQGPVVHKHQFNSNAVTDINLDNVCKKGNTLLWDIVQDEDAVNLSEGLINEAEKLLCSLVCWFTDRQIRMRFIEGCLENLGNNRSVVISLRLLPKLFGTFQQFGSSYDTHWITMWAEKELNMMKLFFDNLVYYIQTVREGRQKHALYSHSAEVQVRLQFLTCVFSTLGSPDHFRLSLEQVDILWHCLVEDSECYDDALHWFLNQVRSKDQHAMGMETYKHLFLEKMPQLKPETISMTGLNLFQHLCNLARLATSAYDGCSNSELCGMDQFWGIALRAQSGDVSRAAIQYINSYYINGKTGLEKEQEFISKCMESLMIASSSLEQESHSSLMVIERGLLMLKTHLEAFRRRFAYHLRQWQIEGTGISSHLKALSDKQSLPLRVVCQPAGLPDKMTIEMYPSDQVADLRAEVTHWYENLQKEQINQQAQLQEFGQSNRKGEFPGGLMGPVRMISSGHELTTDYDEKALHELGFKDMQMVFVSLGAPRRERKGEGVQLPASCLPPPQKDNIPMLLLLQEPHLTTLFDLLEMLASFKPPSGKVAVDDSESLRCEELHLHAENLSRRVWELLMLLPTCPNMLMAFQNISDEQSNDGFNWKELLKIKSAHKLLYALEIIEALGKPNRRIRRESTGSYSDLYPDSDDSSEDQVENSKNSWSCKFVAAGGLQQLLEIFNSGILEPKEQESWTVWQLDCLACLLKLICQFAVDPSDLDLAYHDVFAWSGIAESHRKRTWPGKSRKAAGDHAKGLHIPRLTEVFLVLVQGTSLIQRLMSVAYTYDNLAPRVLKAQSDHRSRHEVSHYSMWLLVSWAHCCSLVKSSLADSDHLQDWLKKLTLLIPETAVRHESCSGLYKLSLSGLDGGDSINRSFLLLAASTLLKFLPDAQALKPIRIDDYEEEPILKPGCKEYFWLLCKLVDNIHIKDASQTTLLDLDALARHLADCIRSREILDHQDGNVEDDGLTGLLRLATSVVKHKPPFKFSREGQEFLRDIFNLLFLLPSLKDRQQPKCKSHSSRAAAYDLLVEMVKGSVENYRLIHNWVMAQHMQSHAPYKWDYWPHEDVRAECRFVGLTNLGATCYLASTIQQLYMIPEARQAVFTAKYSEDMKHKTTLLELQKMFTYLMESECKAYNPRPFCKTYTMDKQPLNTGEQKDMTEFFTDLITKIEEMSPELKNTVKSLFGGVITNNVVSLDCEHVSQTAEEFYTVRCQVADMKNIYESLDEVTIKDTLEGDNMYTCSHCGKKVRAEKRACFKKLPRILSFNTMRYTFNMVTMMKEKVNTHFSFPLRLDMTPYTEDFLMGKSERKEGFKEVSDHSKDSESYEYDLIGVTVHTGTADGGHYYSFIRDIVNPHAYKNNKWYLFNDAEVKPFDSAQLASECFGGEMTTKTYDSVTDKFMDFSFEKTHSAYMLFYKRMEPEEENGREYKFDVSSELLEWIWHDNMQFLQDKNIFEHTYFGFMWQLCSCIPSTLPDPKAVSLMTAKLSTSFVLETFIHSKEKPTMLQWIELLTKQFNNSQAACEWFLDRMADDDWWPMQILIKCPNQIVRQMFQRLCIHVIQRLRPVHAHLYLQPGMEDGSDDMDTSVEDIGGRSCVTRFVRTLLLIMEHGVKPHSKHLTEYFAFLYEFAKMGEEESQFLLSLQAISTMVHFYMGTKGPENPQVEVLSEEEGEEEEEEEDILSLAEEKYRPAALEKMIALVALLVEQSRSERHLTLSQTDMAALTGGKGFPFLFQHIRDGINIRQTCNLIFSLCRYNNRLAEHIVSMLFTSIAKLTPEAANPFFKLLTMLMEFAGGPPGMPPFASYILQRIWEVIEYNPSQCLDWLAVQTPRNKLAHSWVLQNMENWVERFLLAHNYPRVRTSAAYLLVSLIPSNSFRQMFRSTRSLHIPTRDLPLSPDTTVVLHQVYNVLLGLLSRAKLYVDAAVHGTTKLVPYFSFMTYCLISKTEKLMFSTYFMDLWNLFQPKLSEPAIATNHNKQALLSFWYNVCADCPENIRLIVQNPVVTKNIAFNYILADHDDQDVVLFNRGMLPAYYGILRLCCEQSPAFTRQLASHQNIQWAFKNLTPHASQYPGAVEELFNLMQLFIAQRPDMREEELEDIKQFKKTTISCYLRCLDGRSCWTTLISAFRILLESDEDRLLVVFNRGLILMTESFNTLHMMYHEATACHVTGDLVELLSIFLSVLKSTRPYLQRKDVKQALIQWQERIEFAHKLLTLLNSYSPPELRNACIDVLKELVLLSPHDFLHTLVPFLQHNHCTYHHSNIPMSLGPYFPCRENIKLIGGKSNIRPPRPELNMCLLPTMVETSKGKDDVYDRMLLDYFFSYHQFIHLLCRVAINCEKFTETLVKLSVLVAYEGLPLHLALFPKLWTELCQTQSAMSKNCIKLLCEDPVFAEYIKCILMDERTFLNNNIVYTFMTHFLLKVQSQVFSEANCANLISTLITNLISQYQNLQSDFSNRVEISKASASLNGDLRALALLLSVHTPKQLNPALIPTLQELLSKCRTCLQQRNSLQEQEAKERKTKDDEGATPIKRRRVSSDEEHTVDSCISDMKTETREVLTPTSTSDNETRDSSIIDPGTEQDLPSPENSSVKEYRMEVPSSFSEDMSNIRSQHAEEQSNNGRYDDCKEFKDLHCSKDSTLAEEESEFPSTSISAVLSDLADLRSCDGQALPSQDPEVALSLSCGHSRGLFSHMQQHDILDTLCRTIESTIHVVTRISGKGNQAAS
Summary of the method: (§1)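 Global-median-normalised Spectronaut label-free quantities were compared by unpaired t-test, and values are average log2 ratios of fragment over vehicle. Only proteins with ≥2 unique peptides were used. HEK293T lysate (495 µg per sample) was treated in triplicate with fragment at 200 µM or vehicle for 3 h and then with Biotin-Ahx-Ub-VS at 0.5 µM final for 1 h. Labelled DUBs were then NeutrAvidin-enriched, digested with LysC and trypsin, and run by diaPASEF LC-MS/MS.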

USP36 = biological target: T1, USP36 (UniProt Q9P275)
T1 sequence (whole entry): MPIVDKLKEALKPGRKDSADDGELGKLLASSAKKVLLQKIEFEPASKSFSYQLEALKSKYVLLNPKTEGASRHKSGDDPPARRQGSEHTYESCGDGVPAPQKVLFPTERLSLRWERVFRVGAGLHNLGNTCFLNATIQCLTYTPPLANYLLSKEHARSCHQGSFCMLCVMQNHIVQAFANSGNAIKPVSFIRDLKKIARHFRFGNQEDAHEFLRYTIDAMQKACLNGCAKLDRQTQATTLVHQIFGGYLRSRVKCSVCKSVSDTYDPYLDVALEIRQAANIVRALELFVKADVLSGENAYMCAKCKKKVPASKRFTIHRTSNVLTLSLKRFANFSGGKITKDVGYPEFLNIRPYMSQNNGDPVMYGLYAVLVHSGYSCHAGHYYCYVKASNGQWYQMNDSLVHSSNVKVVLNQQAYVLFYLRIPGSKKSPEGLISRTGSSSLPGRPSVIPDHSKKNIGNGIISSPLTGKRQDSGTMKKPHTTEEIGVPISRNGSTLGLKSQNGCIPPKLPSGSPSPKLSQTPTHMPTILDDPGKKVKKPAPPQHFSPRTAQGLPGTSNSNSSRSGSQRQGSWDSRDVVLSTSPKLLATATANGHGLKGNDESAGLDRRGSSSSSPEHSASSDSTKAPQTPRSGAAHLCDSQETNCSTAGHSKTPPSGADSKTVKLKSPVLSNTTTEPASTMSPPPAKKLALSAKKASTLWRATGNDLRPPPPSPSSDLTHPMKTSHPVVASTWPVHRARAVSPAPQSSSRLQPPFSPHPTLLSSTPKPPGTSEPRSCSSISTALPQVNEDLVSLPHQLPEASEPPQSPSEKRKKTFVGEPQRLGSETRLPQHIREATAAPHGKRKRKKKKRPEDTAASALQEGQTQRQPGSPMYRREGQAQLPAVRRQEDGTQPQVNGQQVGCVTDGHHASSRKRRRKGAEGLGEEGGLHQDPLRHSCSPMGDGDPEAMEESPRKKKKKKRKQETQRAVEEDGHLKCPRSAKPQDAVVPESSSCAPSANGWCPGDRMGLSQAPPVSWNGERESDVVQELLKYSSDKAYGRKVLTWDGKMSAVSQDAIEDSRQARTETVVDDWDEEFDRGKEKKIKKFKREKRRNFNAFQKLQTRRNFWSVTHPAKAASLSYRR
Summary of the method: as §1

USP38 = biological target: T2, USP38 (UniProt Q8NB14)
T2 sequence (whole entry): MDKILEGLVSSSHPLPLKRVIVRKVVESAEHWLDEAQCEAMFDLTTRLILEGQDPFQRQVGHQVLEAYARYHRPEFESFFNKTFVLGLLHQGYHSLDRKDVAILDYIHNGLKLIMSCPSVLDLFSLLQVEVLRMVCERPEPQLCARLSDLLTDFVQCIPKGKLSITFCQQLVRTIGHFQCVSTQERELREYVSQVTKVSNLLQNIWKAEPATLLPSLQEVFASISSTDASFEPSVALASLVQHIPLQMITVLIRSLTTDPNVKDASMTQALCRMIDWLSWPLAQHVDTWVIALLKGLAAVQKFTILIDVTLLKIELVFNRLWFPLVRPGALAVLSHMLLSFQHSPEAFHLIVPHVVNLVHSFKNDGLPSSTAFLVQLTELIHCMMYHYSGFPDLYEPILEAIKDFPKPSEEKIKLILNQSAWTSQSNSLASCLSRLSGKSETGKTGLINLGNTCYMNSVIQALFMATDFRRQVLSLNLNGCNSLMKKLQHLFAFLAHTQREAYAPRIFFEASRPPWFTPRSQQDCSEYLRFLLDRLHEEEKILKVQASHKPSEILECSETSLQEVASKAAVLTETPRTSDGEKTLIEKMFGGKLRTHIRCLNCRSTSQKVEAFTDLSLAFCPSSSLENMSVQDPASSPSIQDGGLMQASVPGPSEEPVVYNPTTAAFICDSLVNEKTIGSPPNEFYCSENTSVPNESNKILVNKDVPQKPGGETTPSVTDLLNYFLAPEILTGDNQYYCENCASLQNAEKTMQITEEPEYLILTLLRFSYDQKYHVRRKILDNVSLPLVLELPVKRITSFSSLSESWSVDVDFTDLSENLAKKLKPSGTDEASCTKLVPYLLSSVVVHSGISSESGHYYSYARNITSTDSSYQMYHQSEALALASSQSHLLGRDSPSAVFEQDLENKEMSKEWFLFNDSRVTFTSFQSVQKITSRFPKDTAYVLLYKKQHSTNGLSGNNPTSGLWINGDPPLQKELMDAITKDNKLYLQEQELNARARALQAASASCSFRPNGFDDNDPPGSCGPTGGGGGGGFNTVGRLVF
Summary of the method: as §1

USP39 = biological target: T3, USP39 (UniProt Q53GS9)
T3 sequence (whole entry): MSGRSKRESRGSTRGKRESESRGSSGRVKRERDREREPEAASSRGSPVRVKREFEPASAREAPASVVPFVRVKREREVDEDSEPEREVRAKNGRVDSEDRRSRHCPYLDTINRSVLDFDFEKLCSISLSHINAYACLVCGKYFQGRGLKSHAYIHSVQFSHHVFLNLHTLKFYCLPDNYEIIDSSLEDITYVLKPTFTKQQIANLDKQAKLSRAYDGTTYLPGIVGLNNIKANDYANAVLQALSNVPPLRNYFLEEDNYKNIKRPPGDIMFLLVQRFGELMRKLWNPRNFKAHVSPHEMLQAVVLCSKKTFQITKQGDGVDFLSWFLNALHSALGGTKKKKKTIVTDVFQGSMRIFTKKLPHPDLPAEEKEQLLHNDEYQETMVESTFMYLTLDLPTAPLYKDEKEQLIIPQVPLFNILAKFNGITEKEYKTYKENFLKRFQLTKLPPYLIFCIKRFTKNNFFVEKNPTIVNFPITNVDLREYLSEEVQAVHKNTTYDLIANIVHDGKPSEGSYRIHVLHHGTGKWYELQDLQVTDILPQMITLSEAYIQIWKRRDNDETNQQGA
Summary of the method: as §1

USP4 = biological target: T4, USP4 (UniProt Q13107)
T4 sequence (whole entry): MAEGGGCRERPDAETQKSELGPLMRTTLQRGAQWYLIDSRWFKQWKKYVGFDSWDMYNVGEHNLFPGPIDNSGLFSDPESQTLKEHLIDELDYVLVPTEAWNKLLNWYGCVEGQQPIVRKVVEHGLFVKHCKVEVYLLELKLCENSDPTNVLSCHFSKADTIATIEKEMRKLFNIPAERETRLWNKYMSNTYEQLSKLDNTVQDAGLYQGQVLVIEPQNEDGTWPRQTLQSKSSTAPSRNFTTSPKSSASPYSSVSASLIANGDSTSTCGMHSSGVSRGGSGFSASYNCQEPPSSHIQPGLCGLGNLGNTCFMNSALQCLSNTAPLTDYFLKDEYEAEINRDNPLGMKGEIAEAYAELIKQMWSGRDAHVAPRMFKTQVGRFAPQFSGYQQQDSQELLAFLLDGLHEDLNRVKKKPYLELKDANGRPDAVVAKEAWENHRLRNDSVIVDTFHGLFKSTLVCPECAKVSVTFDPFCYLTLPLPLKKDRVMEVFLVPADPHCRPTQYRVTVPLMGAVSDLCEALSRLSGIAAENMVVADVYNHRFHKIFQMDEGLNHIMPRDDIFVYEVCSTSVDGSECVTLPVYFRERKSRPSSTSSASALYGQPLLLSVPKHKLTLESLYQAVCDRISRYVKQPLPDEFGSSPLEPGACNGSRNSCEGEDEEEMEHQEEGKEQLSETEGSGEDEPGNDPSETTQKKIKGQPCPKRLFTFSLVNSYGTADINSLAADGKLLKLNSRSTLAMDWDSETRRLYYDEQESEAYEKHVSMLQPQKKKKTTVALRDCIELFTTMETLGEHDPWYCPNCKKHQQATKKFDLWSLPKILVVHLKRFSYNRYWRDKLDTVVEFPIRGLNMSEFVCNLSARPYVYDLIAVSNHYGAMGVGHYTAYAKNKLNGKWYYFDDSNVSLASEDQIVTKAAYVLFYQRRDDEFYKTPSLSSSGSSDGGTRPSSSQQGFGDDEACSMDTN
Summary of the method: as §1

Measured: log2 ratio of Biotin-Ahx-Ub-VS probe labelling

O=C(CCl)Nc1cc2c(cc1Cl)OCCCO2
inactive: USP34 0.0191 | USP36 -0.11 | USP38 0.0869 | USP39 0.0922 | USP4 0.154
